# Data as given in PubChem BioAssay.
# The source made the active and inactive calls.
# Columns and labels:
# [1] = optical density shifts of acrAB sulA E. coli – strain DRC41, OD650, 48 h, E. coli filamentation inducer project, primary screen (AID 1152); details: higher = more signal, called active from +8 up or from −8 down;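 note: E. coli MC1000 strain DRC41 lacking acrAB efflux pump and sulA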
# [2] = probe aLefty1 binding on compound microarray – biochemical, small-molecule microarray, 635/667 nm fluorescence, primary screen (AID 1153); details: higher = more signal;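 note: score merges spot fluorescence with signal-to-noise ratio from the scanned slide images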
# [3] = plasmodial surface anion channel blockers, osmotic lysis – cell-based, P. falciparum Indochina, OD700, 1 h, primary screen (AID 1154); details: P. falciparum Indochina infected RBC osmotic lysis, higher = more signal, called active from +8 up or from −8 down
# [4] = plasmodial surface anion channel blockers, osmotic lysis – cell-based, P. falciparum Indochina, OD700, 2 h, primary screen (AID 1155);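 note: lysis reports solute entry through the parasite surface anion channel PSAC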; details: P. falciparum Indochina infected erythrocytes, higher = more signal, called active from +8 up or from −8 down
# [5] = changes in parasitized red cell lysis, either direction – P. falciparum Indochina, OD700, 3 h, PSAC antagonist project, primary screen (AID 1156); details: P. falciparum-infected erythrocytes, osmotic lysis, higher = more signal, called active from +8 up or from −8 down
# [6] = plasmodial surface anion channel blockers, osmotic lysis – cell-based, P. falciparum Indochina, OD700, 18 h, primary screen (AID 1157); details: P. falciparum Indochina infected erythrocytes, osmotic lysis OD700, 18 h; higher = more signal, called active from +8 up or from −8 down
# [7] = S6 kinase pathway phospho-S6 level changes – cell-based, A549, cytoblot, luminescence, serum-stimulated, primary screen (AID 1158); details: 5 h, higher = more signal;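 note: serum-stimulated A549 lung adenocarcinoma cells; signal is phosphorylated S6 detected by cytoblot immunostaining with HRP secondary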
# [8] = biological target: NADPH oxidase 2 (Homo sapiens) (UniProt P04839); test: compounds shifting NOX2 Amplex Red fluorescence – cell-based, HEK293-NOX2, PMA-stimulated, NOX inhibitor project, primary screen (AID 1159); details: 45 min, higher = more signal, called active from +8 up or from −8 down; note: test concentration not given here
# [9] = biological target: NADPH oxidase 4 (Homo sapiens) (UniProt Q9NPH5); test: compounds shifting NOX4 Amplex Red fluorescence – cell-based, HEK293-NOX4, tetracycline-induced, NOX inhibitor project, primary screen (AID 1160); details: HEK293-NOX4, Amplex Red H2O2 fluorescence, 45 min; higher = more signal, called active from +8 up or from −8 down
# [10] = biological target: NADPH oxidase 5 (Homo sapiens) (UniProt Q96PH1); test: compounds shifting NOX5 Amplex Red fluorescence – cell-based, HEK293-NOX5, NOX inhibitor project, primary screen (AID 1161); details: HEK293-NOX5, ionomycin, 45 min, higher = more signal
# NADPH oxidase 5 (Homo sapiens), sequence (Q96PH1 whole entry, looked up): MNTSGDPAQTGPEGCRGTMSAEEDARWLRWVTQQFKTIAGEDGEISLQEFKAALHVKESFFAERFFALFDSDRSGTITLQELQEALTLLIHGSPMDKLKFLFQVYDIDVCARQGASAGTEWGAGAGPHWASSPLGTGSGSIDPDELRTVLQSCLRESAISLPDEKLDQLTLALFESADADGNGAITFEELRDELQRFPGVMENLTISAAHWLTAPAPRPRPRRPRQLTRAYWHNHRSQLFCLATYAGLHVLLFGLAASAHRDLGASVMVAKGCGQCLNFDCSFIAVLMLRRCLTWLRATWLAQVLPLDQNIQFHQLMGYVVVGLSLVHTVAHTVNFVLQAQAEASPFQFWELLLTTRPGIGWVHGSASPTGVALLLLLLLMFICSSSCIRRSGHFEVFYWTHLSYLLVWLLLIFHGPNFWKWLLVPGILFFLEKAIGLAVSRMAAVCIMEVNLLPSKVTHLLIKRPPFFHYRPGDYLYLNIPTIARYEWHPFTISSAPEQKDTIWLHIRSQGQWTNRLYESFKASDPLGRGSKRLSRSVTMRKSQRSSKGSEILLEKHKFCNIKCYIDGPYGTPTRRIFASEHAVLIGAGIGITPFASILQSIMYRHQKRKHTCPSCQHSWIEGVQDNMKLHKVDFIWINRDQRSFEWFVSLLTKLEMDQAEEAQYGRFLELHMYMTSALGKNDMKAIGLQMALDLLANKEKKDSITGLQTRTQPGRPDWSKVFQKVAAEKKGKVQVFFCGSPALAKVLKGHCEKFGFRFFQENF
# NADPH oxidase 2 (Homo sapiens), sequence (P04839 whole entry, looked up): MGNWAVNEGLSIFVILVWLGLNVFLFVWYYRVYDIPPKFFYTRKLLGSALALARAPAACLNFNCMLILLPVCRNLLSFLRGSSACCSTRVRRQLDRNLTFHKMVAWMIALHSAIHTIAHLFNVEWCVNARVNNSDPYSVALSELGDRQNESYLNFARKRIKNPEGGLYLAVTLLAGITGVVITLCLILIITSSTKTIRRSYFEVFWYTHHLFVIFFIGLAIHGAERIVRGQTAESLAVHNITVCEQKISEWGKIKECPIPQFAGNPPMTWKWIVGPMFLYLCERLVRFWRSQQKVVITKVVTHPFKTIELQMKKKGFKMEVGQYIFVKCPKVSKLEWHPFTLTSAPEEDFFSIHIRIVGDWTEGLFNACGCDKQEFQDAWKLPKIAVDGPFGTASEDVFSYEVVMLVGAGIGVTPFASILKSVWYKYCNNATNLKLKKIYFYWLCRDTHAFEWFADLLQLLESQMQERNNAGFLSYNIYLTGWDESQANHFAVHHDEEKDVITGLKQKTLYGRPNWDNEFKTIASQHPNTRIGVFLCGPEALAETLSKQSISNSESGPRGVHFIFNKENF
# NADPH oxidase 4 (Homo sapiens), sequence (Q9NPH5 whole entry, looked up): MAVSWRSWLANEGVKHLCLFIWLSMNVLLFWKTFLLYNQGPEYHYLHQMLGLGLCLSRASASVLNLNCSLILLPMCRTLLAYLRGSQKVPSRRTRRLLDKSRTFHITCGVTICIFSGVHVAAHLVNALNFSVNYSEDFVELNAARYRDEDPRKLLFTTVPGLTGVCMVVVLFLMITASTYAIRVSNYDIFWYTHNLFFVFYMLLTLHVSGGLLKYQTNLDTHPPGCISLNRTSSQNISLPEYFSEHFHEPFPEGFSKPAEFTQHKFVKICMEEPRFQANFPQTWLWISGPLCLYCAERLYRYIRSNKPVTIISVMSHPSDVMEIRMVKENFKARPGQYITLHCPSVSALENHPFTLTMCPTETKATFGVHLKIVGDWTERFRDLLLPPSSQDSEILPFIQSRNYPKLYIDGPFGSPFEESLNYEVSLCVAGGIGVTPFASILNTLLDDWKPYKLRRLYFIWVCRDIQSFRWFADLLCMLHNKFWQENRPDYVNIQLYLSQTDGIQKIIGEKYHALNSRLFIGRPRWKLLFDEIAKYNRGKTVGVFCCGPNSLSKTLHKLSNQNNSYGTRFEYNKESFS
SMILES,z-score [1],composite z-score [2],z-score [3],z-score [4],z-score [5],z-score [6],z-score [7],z-score [8],z-score [9],z-score [10]
C=C[C@H](COC(C)=O)N(C(=O)OC(C)(C)C)S(=O)(=O)c1ccc(Br)cc1,1.34 (inactive),0.312,0.874 (inactive),-0.141 (inactive),-0.301 (inactive),0.0544 (inactive),0.314,0.406 (inactive),0.356 (inactive),-0.772
O=C1O[C@H](c2ccccc2)[C@H](c2ccccc2)N2[C@H]1[C@@H](C(=O)O)[C@]1(C(=O)Nc3ccc(C#CCCO)cc31)[C@H]2c1ccc(O)cc1,1.4 (inactive),0.334,1.43 (inactive),0.4 (inactive),0.735 (inactive),0.531 (inactive),0.282,-0.185 (inactive),-0.455 (inactive),0.157
NCCCCCNC(=O)[C@@H]1C[C@@H]2C(=O)NCC(=O)N2[C@@H]1c1ccc(O)cc1,-0.142 (inactive),-0.0984,0.539 (inactive),0.115 (inactive),-0.563 (inactive),-0.0673 (inactive),-0.47,-0.354 (inactive),-0.0757 (inactive),0.564
Cc1ccc(S[C@]2(C(=O)NC3CC3)CC(=O)N(C3Cc4ccccc4C3)[C@@H]2c2ccc(CO)cc2)cc1,2.26 (inactive),0.0962,0.924 (inactive),-0.578 (inactive),-0.758 (inactive),-0.876 (inactive),0.827,-0.655 (inactive),0.585 (inactive),0.205
COCCOC(=O)N1C(=O)[C@@]2(c3ccccc31)[C@H](c1ccccc1OCCO)N1[C@H](c3ccccc3)[C@H](c3ccccc3)OC(=O)[C@H]1[C@@H]2C(=O)Nc1nc2ccccc2s1,1.57 (inactive),0.523,3.27 (inactive),2.77 (inactive),1.37 (inactive),1.84 (inactive),0.59,1.39 (inactive),1.41 (inactive),0.676
C=C(CCCC)/C(=C/C[C@@H](OC(C)=O)c1ccccc1OCCO)c1cnc2ccccc2c1,-0.19 (inactive),0.082,21.1 (active),4.29 (inactive),1.96 (inactive),1.39 (inactive),0.132,-1.87 (inactive),-1.61 (inactive),-1.79
Cc1ccc(C(C)CC(O)C2C=CC3C(=O)N(c4ccccc4)C(=O)C3N2Nc2ccc([N+](=O)[O-])cc2)o1 (stereo not given),-0.571 (inactive),0.218,9.35 (active),2.22 (inactive),0.0777 (inactive),1.49 (inactive),-0.359,0.414 (inactive),-0.521 (inactive),-1.27
CN1C(=O)[C@]2(Cc3ccccc3)N=C(c3ccc(OCCCO)cc3)O[C@@H]2c2ccccc21,-0.105 (inactive),-0.157,33.7 (active),32.4 (active),2.34 (inactive),3.54 (inactive),0.435,-2.02 (inactive),-0.608 (inactive),-1.93
COC(=O)C=C(CC(O)c1cccc(Cl)c1)OC (stereo not given),0.502 (inactive),1.6,19.4 (active),2.27 (inactive),-0.188 (inactive),-0.936 (inactive),0.794,0.0865 (inactive),-0.0239 (inactive),0.219
CC(C)C[C@H]1NC(=O)[C@@]23C(=O)N[C@@H](Cc4ccccc4)C2[C@H](C)[C@@]2(C)O[C@H]2C3/C=C/C/C=C\CNC(=O)[C@H](Cc2ccccc2)NC1=O (stereo not given in full),-0.0044 (inactive),0.0999,2.14 (inactive),-0.0365 (inactive),1.58 (inactive),0.207 (inactive),-0.175,0.845 (inactive),-0.847 (inactive),0.971
COCCCNC(=O)[C@@]1(Cc2ccccc2N=[N+]=[N-])N=C(c2ccc(OCCCO)cc2)O[C@H]1c1ccccc1N=[N+]=[N-],-0.439 (inactive),0.302,28.8 (active),25.2 (active),2.41 (inactive),5.91 (inactive),0.621,-2.05 (inactive),0.518 (inactive),-2.22
CC(C)C(=C=CC[C@@H](O)c1ccccc1OCCO)CCO,0.351 (inactive),-0.0501,1.95 (inactive),0.63 (inactive),-1.33 (inactive),0.428 (inactive),0.278,0.729 (inactive),0.147 (inactive),-2.06
CN(C)CCCNC(=O)[C@@]1(c2ccc([N+](=O)[O-])cc2)CC(=O)N(C2CCCCC2)[C@@H]1c1ccc(CO)cc1I,-2.09 (inactive),0.0824,14.8 (active),1.44 (inactive),-2.81 (inactive),0.037 (inactive),-1.78,-8.16 (active),-2.52 (inactive),0.205
C=CCN1C(=O)[C@]2(O[C@H](CCO)[C@@H]([Si](C)(C)c3ccc(OC)cc3)[C@@H]2C)c2cc(N3CCCCC3=O)ccc21,0.143 (inactive),0.0004,4.68 (inactive),2.25 (inactive),-0.328 (inactive),1.7 (inactive),1.14,0.972 (inactive),0.43 (inactive),0.801
O=C1O[C@H](c2ccccc2)[C@H](c2ccccc2)N2[C@H]1[C@@H](C(=O)Nc1nc3ccccc3s1)[C@]1(C(=O)Nc3ccc(C#CC4(O)CCCCCC4)cc31)[C@H]2c1ccc(OCCO)cc1,-0.558 (inactive),0.338,3.28 (inactive),1.58 (inactive),0.501 (inactive),1.67 (inactive),-0.239,0.286 (inactive),0.11 (inactive),-0.0468
COC(=O)[C@@]1(Cc2ccc(OC)cc2)[C@H]2c3cc(C(=O)N4CCCC4)n(Cc4ccc(OC)c(OC)c4)c3C[C@H]2CN1C(=O)c1ccccc1,-1.08 (inactive),1.61,4.08 (inactive),0.81 (inactive),1.92 (inactive),0.91 (inactive),0.0413,0.555 (inactive),0.235 (inactive),-3.23
COc1cc(OC)c(C(O)C2C=CC3C(=O)NC(=O)C3N2Nc2ccc(Cl)cc2Cl)cc1Br (stereo not given),-2.02 (inactive),0.689,4.81 (inactive),1.4 (inactive),-0.372 (inactive),1.84 (inactive),-0.924,-0.603 (inactive),-5.17 (inactive),-1.12
